# Laboratory results taken from PubChem BioAssay.
# Experiment: binders of probe aFGF2 on microarray, primary screen, stem cell growth factor project, biochemical, small-molecule microarray, fluorescence 635/667 (AID 1067);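 further: measures binding of biotinylated aFGF2 protein to printed compounds on slides; z-score merges feature fluorescence and signal-to-noise across triplicate slides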
# Conditions: higher = more signal
row,Compound,composite z-score
1,CC(C)NC(=O)[C@@]1(C)c2ccccc2C(=O)N(Cc2cc(F)cc(C(F)(F)F)c2)[C@H]1c1ccc(CO)cc1,0.0368
2,O=C1NC(=O)C2C1C=CC(C(O)Cc1ccccc1)N2Nc1ccccn1 (centres undefined),-0.0154
3,CC[C@@H](c1ccccc1)n1c(=O)n2n(c1=O)[C@H]1[C@H](O)[C@@H]3O[C@@H]3C(=NOCC(C)C)[C@H]1CC2,-0.119
4,COc1cccc([C@H]2Oc3ccc(OC)cc3C(=NO[C@H](C)c3cn([C@@H]4COC[C@H]4O)nn3)[C@@H]2O)c1,-0.0867
5,COCCOC(=O)N1C(=O)[C@@]2(c3cc(C#CCNC(N)=O)ccc31)[C@H](c1ccc(O)cc1)N1[C@H](c3ccccc3)[C@H](c3ccccc3)OC(=O)[C@H]1[C@@H]2C(=O)N1CCCCCCC1,-0.0022
6,C[C@@H](c1ccccc1)N1C(=O)[C@H]2[C@H]3[C@H](O)C=CC(=O)[C@@H]3CC[C@H]2C1=O,-0.218
7,CCCC[C@H]1OB(O)C[C@H]2C1=C(C)C[C@H]1C(=O)N(C)C(=O)[C@H]12,-0.0562
8,CCCCc1nc2c(c3c1C[C@H](C)OC3)CN(CCC(C)C)CC2,-0.0687
9,C/C=C\[C@@H](NCc1ccccc1Br)[C@@H](O)Cc1ccccc1,-0.151
10,CC(=O)C[C@H](O)[C@@H](NC(=O)OC(C)(C)C)C(C)C,-0.129
11,CC(C)=CCCC(C)=CCON=C1C[C@@H](O)[C@@H](O)[C@@H]2[C@@H]3C(=O)N(C[C@@H]4CCCO4)C(=O)[C@@H]3CC[C@@H]12,-0.134
12,CCOC(=O)NN=C1C[C@@H](O)[C@@H](O)[C@@H]2[C@@H]3C(=O)N(C(C)(C)C)C(=O)[C@@H]3CC[C@@H]12,0.0014
13,COCCCNC(=O)[C@]1(Cc2ccccc2)N=C(c2ccc(OCCCO)cc2)O[C@@H]1c1ccccc1,-0.01
14,CC(C)=NOCc1ccc(-c2cc(-c3ccccc3)no2)cc1,-0.0788
15,COCCCNC(=O)[C@@]1(Sc2ccc(C)cc2)CC(=O)N(Cc2ccccc2)[C@@H]1c1ccc(CO)cc1I,0.193
16,COc1ccc(-c2ccc3c(n2)CCCN3CC(O)CN2CCCc3nc(C)c(C)cc32)cc1 (centres undefined),0.126
17,CC(=O)OC[C@H]1O[C@H](CC=NOC[C@@H](C)[C@H](OCc2ccccc2)C(C)C)C=C[C@@H]1OC(C)=O,-0.087
18,CC(CCC(=O)OC[C@H]1O[C@H](C#Cc2ccccc2)C=C[C@@H]1Oc1ccc(C)cc1)=NO[C@@H](C)c1cn([C@H](CO)Cc2ccccc2)nn1,0.0092
19,COc1ccc([Si](C)(C)[C@H]2[C@H](CCO)O[C@@]3(C(=O)N(Cc4cccc(NC(=O)[C@H](C)O)c4)c4ccccc43)[C@@H]2C)cc1,-0.101
